Hits are enriched below; roughly 1.2% of the tested compounds scored in any of these assays.
GC-A act = GC-A stimulated cGMP production enhancers – HEK293 GC-A cells, cGMP TR-FRET, EC30 ANP, primary screen. Atrial natriuretic peptide receptor 1 (Homo sapiens), P16066. 0% at EC30 ANP, 100% saturating ANP. activation, % at 10 µM. 0.14% of 370,000 active; in the data active = activation above about 40%
Target sequence (P16066 whole entry, looked up): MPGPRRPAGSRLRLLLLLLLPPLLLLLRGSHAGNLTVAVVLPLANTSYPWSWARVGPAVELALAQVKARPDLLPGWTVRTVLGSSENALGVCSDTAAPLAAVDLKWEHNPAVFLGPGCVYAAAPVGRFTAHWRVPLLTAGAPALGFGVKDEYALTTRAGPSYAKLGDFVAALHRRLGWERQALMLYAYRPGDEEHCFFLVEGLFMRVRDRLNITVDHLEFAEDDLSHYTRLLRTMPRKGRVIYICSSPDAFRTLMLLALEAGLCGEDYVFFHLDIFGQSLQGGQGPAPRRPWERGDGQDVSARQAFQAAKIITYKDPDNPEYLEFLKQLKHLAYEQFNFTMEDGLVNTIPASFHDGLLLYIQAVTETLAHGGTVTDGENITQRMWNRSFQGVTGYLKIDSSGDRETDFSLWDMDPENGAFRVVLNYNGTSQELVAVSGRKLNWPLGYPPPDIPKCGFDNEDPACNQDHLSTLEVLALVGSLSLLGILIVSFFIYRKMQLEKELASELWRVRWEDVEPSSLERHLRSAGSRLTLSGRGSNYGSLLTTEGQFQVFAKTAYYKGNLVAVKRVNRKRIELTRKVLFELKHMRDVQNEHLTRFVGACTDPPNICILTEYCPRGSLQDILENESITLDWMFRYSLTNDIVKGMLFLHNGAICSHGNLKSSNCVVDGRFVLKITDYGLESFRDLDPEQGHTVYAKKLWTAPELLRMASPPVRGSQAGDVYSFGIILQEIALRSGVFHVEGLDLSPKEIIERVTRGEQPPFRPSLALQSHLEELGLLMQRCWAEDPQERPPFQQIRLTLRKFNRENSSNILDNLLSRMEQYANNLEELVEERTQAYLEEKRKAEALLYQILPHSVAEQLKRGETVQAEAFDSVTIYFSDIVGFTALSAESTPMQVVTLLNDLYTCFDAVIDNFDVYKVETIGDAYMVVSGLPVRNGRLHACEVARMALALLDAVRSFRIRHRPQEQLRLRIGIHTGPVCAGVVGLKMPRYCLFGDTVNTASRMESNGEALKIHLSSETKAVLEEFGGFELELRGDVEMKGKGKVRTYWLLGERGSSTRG
TLR9-MyD88 block = inhibitors of TLR9-MyD88 association in cells, primary screen, cell-based, CHO, BLA complementation, fluorescence | Toll-like receptor 9 (Homo sapiens) + Myeloid differentiation primary response protein … | CCF4 FRET ratio | inhibition, % at 4.98 µM | 0.21% of 340,000 active | AID 504734, 2011;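 active = inhibition above the mean over all tested compounds plus 3 SD, cut at about 21% in these data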;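 note: 0% = DMSO only wells and 100% = clavulanate BLA inhibitor control wells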
NOD2 RIPK2 PPI = NOD2-RIPK2 binding disruptors in cells, primary screen, fluorescence, CHO cells, BLA complementation | 0.38% of 360,000 active | inhibition, % at 4.98 µM | CCF4 ratio; in the data active = inhibition above about 21%;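 note: 0% = vehicle only and 100% = reference blocker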
NPR2 activator = human GC-B receptor activators, primary screen, HEK293 GC-B cells, cGMP TR-FRET, EC30 CNP | AID 1920062, 2024 | Atrial natriuretic peptide receptor 2 (Homo sapiens), P20594 | 0.11% of 370,000 active | 0% at EC30 CNP, 100% saturating CNP | activation, % at 10 µM;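 active = activation at 10 µM reaching about 35% in either raw or pattern-adjusted values, limit read from the data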
Neddylation inh = inhibitors of cullin neddylation, primary screen, biochemical, TR-FRET, uHTS, NAE and Ubc12; AID 651699, 2012; inhibition, % at 25 µM; NEDD8-conjugating enzyme Ubc12 (Homo sapiens) + NEDD8-activating enzyme E1 regulatory …; 0.58% of 360,000 active; in the data active = inhibition above about 36%
TLR4-MyD88 BLA = inhibitors of TLR4-MyD88 association in cells, primary screen, cell-based, HeLa CL3-4, BLA complementation, FRET ratio; Toll-like receptor 4 (Homo sapiens) + Myeloid differentiation primary response protein …; HeLa CL3-4 TLR4/MyD88 BLA complementation; inhibition, % at 8.4 µM; 0.18% of 200,000 active; AID 861, 2007; in the data active = inhibition above about 25%;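 note: 0% = vehicle and 100% = reference inhibitor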
* marks the source's active call; other numbers are inactive results; . = no result given; ! = repeats disagree.

SMILES	GC-A act	TLR9-MyD88 block	NOD2 RIPK2 PPI	NPR2 activator	Neddylation inh	TLR4-MyD88 BLA
Oc1ccc(-c2nc3cnccn3c2Nc2ccc3c(c2)OCCO3)cc1	41.4*	3.9	-9.1	29.3	29.3	-13.8
O=C(O)c1ccc(-n2cccc2/C=N\NC(=O)c2cc3cc(Br)ccc3o2)cc1	-5.7	-1.9	-8.2	-0.9	47.2*	.
O=c1c2ccccc2nc(/C=C/c2cc(Br)ccc2O)n1CCO	13.2	2.7	10.4	-1.2	2.5	.
COc1ccc(C(CNC(=O)c2oc3ccc(OC)cc3c2C)N2CCCC2)cc1 (configuration not stated)	-19.1	-0.7	-4.1	-14.1	50.3*	.
COc1ccc2cc3c(N)nn(C(=O)Cc4ccc(Cl)cc4)c3nc2c1	27.4	9.4	-2.2	13.0	35.3	4.1
Cc1ccc(-c2cc(C(=O)NCCCN3CCOCC3)c3ccccc3n2)cc1	2.3	-5.2	-8.8	0.8	52.6*	.
O=C1Nc2ccccc2N(C(=O)c2c(F)cccc2F)C1c1nc2ccccc2[nH]1 (configuration not stated)	-3.9	.	2.4	-2.7	52.5*	.
CC[C@H](CCCc1ccc(OC)cc1)CCC(=O)N(c1ccccc1)c1ccccc1	-4.9	.	.	-0.5	.	.
CCN1CCCC1CNC(=O)c1cc2cc(F)ccc2[nH]1 (configuration not stated)	1.6	1.0	-10.5	3.2	45.2*	.
CN1CCN(c2ncnc3c2sc2nc(N4CCOCC4)c4c(c23)CCC4)CC1	.	.	.	.	.	-1.2
c1ccc(-c2nc3cnccn3c2Nc2ccc3c(c2)OCCO3)cc1	45.1*	1.5	6.0	36.4*	29.2	1.2
CCOc1ccc(NC(=O)NNC(=O)c2ccc3ccccc3c2O)cc1	3.2	3.0	-15.3	1.3	35.9	.
COc1cccc(Nc2ccc(C(=O)O)cc2N)c1	-4.4	-19.2	-1.6	-3.8	40.2*	.
Clc1ccc(-c2nc(-c3ccncc3)no2)c(Cl)c1	46.1*	-1.6	0.6	-9.4	-16.3	.
O=C(Cn1nnc(-c2ccncc2)n1)Nc1ccc(Cl)cc1	-0.8	.	.	-3.8	.	.
CCn1nc([N+](=O)[O-])c2c(-c3nc4ccccc4o3)c(N)n(CCCOC)c2c1=O	46.3*	5.4	-0.6	5.1	-10.1	3.0
CN(C)CCN(Cc1ccccc1)C(=O)c1[nH]c(C(F)(F)F)nc1-c1ccccc1	-0.4	.	-2.9	4.8	-1.4	.
Cc1ccc(Cn2cc(CN3[C@@H](Cc4ccccc4)COc4cc(Br)ccc4S3(=O)=O)nn2)cc1	-1.4	.	.	8.8	.	.
CCn1cc(C(=O)NCCC(C)C)c(=O)c2cc(F)c(N3CCN(C)CC3)cc21	7.3	6.4	-7.1	1.8	44.3*	.
CCCN(CCC)CCCNC(=O)c1cc2cc3ccc(OC)cc3nc2o1	1.8	-4.6	-18.7	-0.9	36.2	-0.7
CCCCNC(=O)c1cc2nc(-c3ccc(OC)cc3)cc(C(F)(F)F)n2n1	9.4	11.1	-1.7	5.2	31.6	.
Cc1c(OC(C)C(=O)NCCN2CCOCC2)ccc2c3c(c(=O)oc12)CCC3 (configuration not stated)	-0.7	6.4	-1.4	-0.4	.	.
COc1ccc2cc(-c3ccccc3)c(=O)oc2c1	5.1	-3.7	-7.6	-4.8	.	.
COc1ccc(/C=N/NC(=O)c2[nH]c3ccc(Cl)cc3c2-c2ccccc2)c(C(=O)O)c1OC	1.8	1.7	19.8	-5.7	41.7*	.
O=C1ON=C(c2ccccc2)/C1=C\c1ccco1	27.4	-6.3	-12.1	41.8*	1.3	.
SMILES	GC-A act	TLR9-MyD88 block	NOD2 RIPK2 PPI	NPR2 activator	Neddylation inh	TLR4-MyD88 BLA
CN(C)C(=O)COC(=O)/C=C/c1cn(-c2ccccc2)nc1-c1cccs1	-5.5	4.5	-0.8	-1.5	41.2*	5.1
CC(=O)N1CCc2cc(S(=O)(=O)NCCC(=O)NCc3ccc(Cl)cc3)ccc21	-3.4	.	.	-12.7	.	.
O=C(N/N=C/c1cn(-c2ccccc2)nc1-c1cccs1)c1ccncc1	-2.4	3.0	-5.6	-0.6	43.6*	-6.1
CCOc1ccc2oc(C(=O)NCc3ccccc3CN3CCCC3)c(C)c2c1	3.2	0.9	12.9	5.0	51.6*	.
COc1ccc(NC(=O)/C(Cl)=C(/Cl)S(=O)(=O)Cc2ccc(C)cc2)cn1	.	26.6*	75.0*	.	6.2	5.8
CCOC(=O)c1cnc2c(c(C)nn2-c2ccc(C)cc2)c1Cl	60.2*	-9.1	7.9	-11.4	-131.7	.
Fc1ccc(-c2cc(C(F)(F)F)n3ncnc3n2)cc1	-4.0	-9.8	-10.1	3.9	47.4*	-3.8
Cc1ccc(/C=C2/NC(=O)N(Cc3ccccc3)C2=O)o1	39.8	1.7	12.6	46.3*	-6.9	-3.0
C=CCn1c(=O)n2ncnc2c2c3c(sc21)CCCC3	17.3	-15.8	-11.8	1.1	-0.9	4.0
COCc1cc(C)c2c(N)c(C#N)sc2n1	7.3	1.3	-7.1	1.4	.	-3.4
CC(C)(C)OC(=O)[C@H](Cc1ccccc1)NC(=O)c1ncn2c1c(=O)[nH]c1ccc(Br)cc12	19.4	6.9	-9.2	39.1*	-316.8	.
Clc1ccc(OCCSc2ncccn2)cc1	54.6*	-3.5	-5.5	-7.1	-5.6	13.1
C[C@@H](/C=C/C(=O)OC(C)(C)C)Sc1ccc(C(C)(C)C)cc1	-4.7	.	.	0.0	.	.
CCN(CC)CCNC1=NCCn2c1cc1cc(OC)ccc12	-0.9	1.8	2.0	3.7	.	2.2
Cc1cc(Nc2cccc(Cl)c2)nc(NCc2ccccc2)n1	-7.3	8.3	0.0	-1.2	44.6*	-14.3
COc1cccc(/C=N/NC(=O)c2cccc(N3CCCC3=O)c2)c1	-4.7	-3.7	-5.5	2.2	-3.5	.
CCCc1cc(=O)n2[nH]c(-c3ccc(OC)cc3)nc2n1	4.9	-6.7	-2.5	-2.9	32.0	0.1
C#CCOCCOCCOCCNc1nc(N2CCN(C(=O)CCCCCCCCCCNC(=O)[C@@H](CCSC)n3cc(CCO)nn3)CC2)nc(N2CCN(C(=O)CCCCCCCCCCNC(=O)[C@H]([C@@H](C)CC)n3cc(CCCCN=C(N)N)nn3)CC2)n1	.	1.0	30.1*	.	-25.9	.

Screening data deposited in PubChem by several laboratories.
